Pf apPOL block: Pf-apPOL DNA polymerase inhibition. AID 1794808. Recombinant Pf-apPOL, molecular beacon fluorescence, 1.5 h. inhibition, % at 10 µM. 210,000 compounds, 0.25% hits
mHTT-CaM PPI inh: disrupts binding of mutant huntingtin to calmodulin; inhibition, % at 15 µM; P42858; AlphaScreen His-mHTT/GST-CaM binding, luminescence; 190,000 compounds, 3.6% hits;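 further: 0% = both proteins with DMSO and 100% = one protein alone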
Target sequence (P42858 whole entry, looked up, stated change not applied): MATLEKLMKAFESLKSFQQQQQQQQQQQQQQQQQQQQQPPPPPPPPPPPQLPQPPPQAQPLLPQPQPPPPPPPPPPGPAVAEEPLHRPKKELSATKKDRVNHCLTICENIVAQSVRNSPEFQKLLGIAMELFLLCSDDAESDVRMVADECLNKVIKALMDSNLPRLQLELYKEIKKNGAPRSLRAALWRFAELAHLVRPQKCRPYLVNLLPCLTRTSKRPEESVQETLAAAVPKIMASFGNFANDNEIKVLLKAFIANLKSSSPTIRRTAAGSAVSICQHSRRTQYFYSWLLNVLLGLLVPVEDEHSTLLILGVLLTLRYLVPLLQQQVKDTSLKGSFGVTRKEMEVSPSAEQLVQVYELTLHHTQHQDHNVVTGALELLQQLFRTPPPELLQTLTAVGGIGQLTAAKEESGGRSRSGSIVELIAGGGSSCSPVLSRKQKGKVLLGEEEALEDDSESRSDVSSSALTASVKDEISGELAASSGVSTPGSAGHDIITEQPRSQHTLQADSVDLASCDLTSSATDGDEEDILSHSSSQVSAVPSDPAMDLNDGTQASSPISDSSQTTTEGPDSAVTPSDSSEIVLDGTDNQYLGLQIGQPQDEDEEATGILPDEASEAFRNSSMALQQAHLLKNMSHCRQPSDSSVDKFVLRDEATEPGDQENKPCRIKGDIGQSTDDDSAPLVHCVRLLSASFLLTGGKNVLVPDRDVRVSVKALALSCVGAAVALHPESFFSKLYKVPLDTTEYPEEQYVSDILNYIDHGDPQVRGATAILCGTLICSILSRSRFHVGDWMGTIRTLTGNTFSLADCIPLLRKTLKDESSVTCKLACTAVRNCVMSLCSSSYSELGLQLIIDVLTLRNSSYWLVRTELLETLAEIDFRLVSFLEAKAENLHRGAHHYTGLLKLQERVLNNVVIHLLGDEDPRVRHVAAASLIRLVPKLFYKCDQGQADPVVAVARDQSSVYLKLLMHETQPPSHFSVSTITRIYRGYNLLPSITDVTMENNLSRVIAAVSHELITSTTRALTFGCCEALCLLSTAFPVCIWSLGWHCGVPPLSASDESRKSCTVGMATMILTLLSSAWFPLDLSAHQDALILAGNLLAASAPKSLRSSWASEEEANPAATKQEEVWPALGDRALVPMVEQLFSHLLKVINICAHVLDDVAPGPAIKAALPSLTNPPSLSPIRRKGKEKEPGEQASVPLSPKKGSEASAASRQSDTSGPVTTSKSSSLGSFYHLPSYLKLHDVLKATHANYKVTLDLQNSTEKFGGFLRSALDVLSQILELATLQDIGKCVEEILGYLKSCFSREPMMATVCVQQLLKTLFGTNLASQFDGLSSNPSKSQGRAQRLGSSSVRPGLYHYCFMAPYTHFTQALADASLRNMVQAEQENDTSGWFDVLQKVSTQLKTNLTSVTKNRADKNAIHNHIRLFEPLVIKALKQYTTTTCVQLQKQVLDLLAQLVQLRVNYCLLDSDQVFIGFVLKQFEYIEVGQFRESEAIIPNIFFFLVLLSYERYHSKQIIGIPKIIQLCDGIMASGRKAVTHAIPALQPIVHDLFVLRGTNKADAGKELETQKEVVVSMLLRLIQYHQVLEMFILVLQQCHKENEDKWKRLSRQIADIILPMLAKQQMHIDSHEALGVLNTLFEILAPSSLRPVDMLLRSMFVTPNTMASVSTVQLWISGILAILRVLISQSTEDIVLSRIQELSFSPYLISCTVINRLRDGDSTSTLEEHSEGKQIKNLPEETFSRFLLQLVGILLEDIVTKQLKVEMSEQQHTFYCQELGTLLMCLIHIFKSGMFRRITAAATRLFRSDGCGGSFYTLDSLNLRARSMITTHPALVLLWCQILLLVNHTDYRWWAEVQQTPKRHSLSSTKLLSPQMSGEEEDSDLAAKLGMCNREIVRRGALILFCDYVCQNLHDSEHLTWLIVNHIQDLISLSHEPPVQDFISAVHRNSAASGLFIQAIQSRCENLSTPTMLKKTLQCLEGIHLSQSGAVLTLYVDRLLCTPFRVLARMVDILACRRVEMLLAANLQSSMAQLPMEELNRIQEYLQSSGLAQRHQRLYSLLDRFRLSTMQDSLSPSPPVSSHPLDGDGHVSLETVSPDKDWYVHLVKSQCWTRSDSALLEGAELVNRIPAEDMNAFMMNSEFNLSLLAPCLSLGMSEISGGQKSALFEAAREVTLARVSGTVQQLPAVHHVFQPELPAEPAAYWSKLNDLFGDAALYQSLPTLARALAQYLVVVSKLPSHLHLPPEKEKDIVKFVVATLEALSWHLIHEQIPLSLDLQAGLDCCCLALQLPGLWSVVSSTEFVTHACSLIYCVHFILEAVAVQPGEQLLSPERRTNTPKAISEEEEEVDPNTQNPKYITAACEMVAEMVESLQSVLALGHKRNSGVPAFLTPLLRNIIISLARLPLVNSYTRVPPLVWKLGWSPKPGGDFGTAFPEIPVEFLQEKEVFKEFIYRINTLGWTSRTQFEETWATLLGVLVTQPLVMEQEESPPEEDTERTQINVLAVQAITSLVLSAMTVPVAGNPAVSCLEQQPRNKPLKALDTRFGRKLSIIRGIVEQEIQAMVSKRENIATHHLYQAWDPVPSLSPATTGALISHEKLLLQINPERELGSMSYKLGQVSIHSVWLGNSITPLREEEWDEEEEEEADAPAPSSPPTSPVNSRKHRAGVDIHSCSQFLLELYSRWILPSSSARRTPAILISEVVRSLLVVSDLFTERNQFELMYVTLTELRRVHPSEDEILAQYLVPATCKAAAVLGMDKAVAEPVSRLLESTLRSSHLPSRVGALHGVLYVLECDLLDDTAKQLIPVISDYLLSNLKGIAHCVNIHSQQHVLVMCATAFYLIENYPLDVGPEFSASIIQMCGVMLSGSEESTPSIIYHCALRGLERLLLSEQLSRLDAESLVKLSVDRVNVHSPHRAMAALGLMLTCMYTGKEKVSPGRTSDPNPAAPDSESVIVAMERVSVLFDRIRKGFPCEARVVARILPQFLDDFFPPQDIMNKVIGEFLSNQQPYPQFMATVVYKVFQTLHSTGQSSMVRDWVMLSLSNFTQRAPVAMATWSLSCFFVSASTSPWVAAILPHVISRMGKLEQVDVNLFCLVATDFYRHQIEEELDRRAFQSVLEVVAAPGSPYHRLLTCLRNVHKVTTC
* marks the source's active call; other numbers are inactive results; x = not tested or not shown. Only a selection was taken, and hits are over-represented in it overall. No stated cut-off is given here; in the data, active means inhibition above about 50%; inactive means the rest.

SMILES	Pf apPOL block	mHTT-CaM PPI inh
CC(C)(C)c1cc(-c2cc(C(C)(C)C)c(O)c(C(C)(C)C)c2)cc(C(C)(C)C)c1O	-5	x
O=C1NC(=Nc2ccccc2Cl)S/C1=C/c1cccc([N+](=O)[O-])c1	-2	88*
CN(C)CCN1C(=O)C(=O)C(=C(O)c2ccc(Cl)cc2)C1c1ccncc1 (stereo unspecified)	-8	-1
CC1(C)CC(=O)C2=C(C1)N=C1c3ccccc3C(=O)C1C2c1ccc(Cl)cc1 (stereo unspecified)	-3	68*
Cc1cccc(NC(NC(=O)c2ccc([N+](=O)[O-])cc2)C(Cl)(Cl)Cl)c1 (stereo unspecified)	-1	76*
O=C(Cc1ccc(F)cc1)N1CCN(c2nc(CN3CCCCC3)cs2)CC1	10	32
COC(=O)c1cccc(C(=O)Nc2ccc(Cl)cc2C)n1	-3	-7
CN1CCCn2nc(C3CCN(C(=O)NCc4ccco4)CC3)cc2C1=O	-3	8
COc1ccc(N2CCN(CC(O)COc3ccc(Cl)c(C)c3)CC2)cc1 (stereo unspecified)	-1	83*
O=C(CCC(=O)N1CC2CCCN2c2ccccc21)NCCN1CCCC1 (stereo unspecified)	-5	68*
Cc1ccc(SC[C@H](CC(C)C)N2CCN(CCc3ccccc3)CCC2=O)cc1	-6	80*
Brc1ccc2[nH]c3c(c2c1)CCC3	0	x
COc1ccc(N2C(=O)C3N=NN(CC(=O)Nc4cc(Cl)ccc4OC)C3C2=O)cc1 (stereo unspecified)	-8	4
COc1ccccc1C=C1Oc2c(ccc3c2CN(Cc2cc(OC)c(OC)c(OC)c2)CO3)C1=O	-18	55*
COc1cc(OC)c2c(-c3ccccc3)cc(=O)oc2c1C(CCN1CCCCC1)c1ccc(N(C)C)cc1 (stereo unspecified)	-9	100*
COc1cccc(C(=O)Nc2cccc(-c3nc4cc(C)ccc4o3)c2)c1	-76	2
O=C(Nc1ccccc1Cl)c1ncn[nH]1	-3	26
COc1ccc(OCC(=O)N2CCCC2c2nc(-c3cccc(C)c3)no2)cc1 (stereo unspecified)	1	15
CCn1c(=S)[nH]c2c(=O)[nH]cnc21	x	-1
Cc1ccc(C2CC(c3ccc(C)c(C)c3)=NN2C(=O)CN(C)C(=O)C2CC2)cc1 (stereo unspecified)	2	6
CCOc1cc(C(=O)NCCSc2c[nH]c3ccccc23)cc(OCC)c1OCC	7	12
O=C(c1ccccc1)N1CCCCC1CCN1CCCC1 (stereo unspecified)	-9	-8
COc1cc(C(Nc2cc(C)ccn2)c2ccc3ccc(C)nc3c2O)cc(OC)c1OC (stereo unspecified)	2	89*
O=C(c1cc2ccccc2[nH]1)N1CCN(C(=O)c2ccccc2C(F)(F)F)CC1	-2	3
COC(=O)c1sccc1OS(=O)(=O)c1ccc(C(F)(F)F)cc1	1	x
SMILES	Pf apPOL block	mHTT-CaM PPI inh
CCCCCCCc1ccc(NC(=O)N(Cc2ccc(Cl)cc2)Cc2cccnc2)cc1	-18	x
CCc1ccc(N(CC(=O)N2CCCC2)S(=O)(=O)c2ccccc2)cc1	5	-2
C=CCN1C(=O)/C(=C2/SC(N3CCCCC3)=NC2=O)c2cc(Br)ccc21	-4	52*
CCOc1ccc(C(=O)N2CCC3(CC2)NC(=O)c2cc(C)ccc2N3CC)cc1	2	6
Nc1ccc2nc(-c3ccccc3-c3nc4ccc(N)cc4[nH]3)[nH]c2c1	1	41
COc1ccc(CNC(=O)C2CC(=O)N(CCc3c[nH]c4ccc(Cl)cc34)C2)cc1 (stereo unspecified)	0	74*
COc1cccc(C2=N/C(=C\c3ccco3)C(=O)O2)c1	61*	4
Cc1sc(N)nc1-c1ccc(Cl)cc1	-20	-7
CCOc1ccc(NC(=O)c2cccc3ccccc23)c([N+](=O)[O-])c1	-2	63*
CCN1C(=O)c2cccc3c(NC(=O)COc4ccc(Cl)cc4)ccc1c23	-6	52*
CCOCCCNS(=O)(=O)c1ccc(OCC)c2ncccc12	-9	-4
O=C(Nc1nnc(CSc2ccc(Cl)cc2)s1)Nc1ccccc1F	-3	8
CC(C)(C)Nc1nc(Cl)nc(Nc2cccc([N+](=O)[O-])c2)n1	30	40
O=[N+]([O-])c1cccc(C2NCCC3(O)CCCCC23)c1 (stereo unspecified)	0	-13
COc1cc(C2N(c3ccc(Cl)c(Cl)c3)C(=O)C3CCCN32)cc(OC)c1OC (stereo unspecified)	-6	100*
O=C(O)Cc1n[nH]c(CNc2ccccc2)n1	-4	-4
COc1c(Br)cc(Br)cc1/C=C1/C(=O)N(c2ccccc2)N=C1C	-3	69*
O=C(O)Cc1nc(-c2cccnc2)n[nH]1	4	-14
COc1cc(/C=C2\C(=O)ON=C2C)cc(Br)c1OCc1ccc(F)cc1	8	46
CCC(=O)N1CCc2sc(S(=O)(=O)Nc3cc(F)ccc3C)cc2C1	-4	0
COc1ccc(C2=COC3(CCCN(C(=O)c4ccc(F)cc4)C3)C2)cc1 (stereo unspecified)	-9	-4
N#CC1=C(N)SC(N)=C(C#N)C1c1ccc(Cl)c(Cl)c1	-2	98*
Cc1ccccc1NCN1C(=O)S/C(=C\c2ccc(F)cc2)C1=O	-5	28
O=c1c2c(ncn2Cc2cccc(F)c2)n(-c2cccc(F)c2)c(=O)n1CC1CC1	-7	7
Cc1ccccc1Nc1nccc(C2CCCN(C(=O)c3ccoc3)C2)n1 (stereo unspecified)	-4	20
SMILES	Pf apPOL block	mHTT-CaM PPI inh
N#Cc1c(N2CCCCC2)ncc2c(=O)c3ccccc3[nH]c12	0	4
O=C(Nc1ccc(F)cc1)C1CC(=O)N(CCc2c[nH]c3ccc(F)cc23)C1 (stereo unspecified)	0	-1
O=[N+]([O-])c1ccccc1C1Oc2ccccc2C2CC(c3ccccc3)=NN21 (stereo unspecified)	-1	31
Cc1ccccc1CNC(=O)C1CCc2sc(C(=O)N3CCOCC3)cc2C1 (stereo unspecified)	-7	-1
CC(=O)NC1=NN(C(C)=O)C(c2ccc(OCc3ccccc3)c(OCc3ccccc3)c2)S1 (stereo unspecified)	0	38
Cn1c(C(=O)NCCCN2CCCCC2)cc2c1CCN(Cc1ccccc1)C2	7	93*
CCc1ccccc1NC(=O)Cn1cccc1-c1nnc(C2CC2)o1	1	-3
c1ccc(-c2cnc(-c3cccc4ccccc34)o2)cc1	x	-27
CCOC(=O)C1CCC(CNC(=O)N2CC(CC)Oc3ccccc32)CC1 (stereo unspecified)	2	-7
Cc1ccc2ccc(C(Nc3ccccn3)c3ccc(O)cc3)c(O)c2n1 (stereo unspecified)	2	93*
CC(Nc1cc(N2CCN(C(=O)c3cccs3)CC2)ccc1[N+](=O)[O-])c1ccccc1 (stereo unspecified)	3	35
COc1cc(/C=C2\C(=O)NN(c3ccc(C)c(C)c3)C2=O)cc(OC)c1OC	11	50
COc1cccc(CNC(=O)c2cc3c(n2C)CCN(Cc2cccc(OC)c2)C3)c1	-4	59*
Cc1ccnc(NC(=O)c2ccc(-c3nc(-c4ccccc4)no3)cc2)c1	-3	-5
COc1ccc(-c2ncnn2-c2cccc(Cl)c2C)cc1	-4	1
